Measured values as given in PubChem BioAssay (NCATS).
Active and inactive are the calls of the source. No rule for the calls is given here.

Experiment: Immunotoxin (HA22) sensitization/mitigation study. Vehicle arm (PBS) (AID 1159510)
Settings: cancer cells viability with PBS vehicle (HA22 study); series mostly up to 46.1 µM
Potency is read from the fitted curve at half-maximal effect.

Compound | Potency
CCc1cncnc1N1CCN(Cc2nc3ccc(C(F)(F)F)cc3[nH]2)CC1 | 7.43 µM (active)
CC(C)C[C@H](NC(=O)[C@@H](O)[C@H](N)Cc1ccccc1)C(=O)O | inactive
Cc1cccc(-c2[nH]c(C(C)(C)C)nc2-c2ccc3nccnc3c2)n1 | inactive
O=C(Nc1cccc(Cl)c1)Nc1ncc(CCNc2ncnc3ccsc23)s1 | 29.6 µM (active)
CC(=O)NC(C)c1ccc(Oc2ccc(OC(C)C)cc2)cc1 (stereo not given) | 16.6 µM (active)
COc1ccc(CC2SC(=O)NC2=O)cc1C(=O)NCc1ccc(C(F)(F)F)cc1 (stereo not given) | inactive
CCOc1cc(C(=O)Nc2ccc(Cl)c(-c3nc4ccccc4[nH]3)c2)cc(OCC)c1OCC | 14.8 µM (active)
O=C(c1cc(Cc2n[nH]c(=O)c3ccccc23)ccc1F)N1CCN(C(=O)C2CC2)CC1 | 14.8 µM (active)
COc1cc2nccc(Oc3ccc(NC(=O)Nc4cc(C)on4)c(Cl)c3)c2cc1OC | 18.7 µM (active)
CCCS(=O)(=O)Nc1ccc(F)c(C(=O)c2c[nH]c3ncc(-c4ccc(Cl)cc4)cc23)c1F | 23.5 µM (active)
CC(=O)c1c(C)c2cnc(Nc3ccc(N4CCNCC4)cn3)nc2n(C2CCCC2)c1=O | 16.6 µM (active)
COc1ccc(CCN2CCN(CCCc3ccccc3)CC2)cc1OC | 23.5 µM (active)
Cc1nn(Cc2ccccc2Cl)c(C)c1CN(C)CC(O)COc1ccc(Cl)cc1 (stereo not given) | 26.4 µM (active)
Cn1c2cc(S(C)=O)sc2c2cnn(Cc3cccc(N)c3)c(=O)c21 (stereo not given) | inactive
CCCCn1c(=O)n(Cc2ccccc2F)c(=O)c2[nH]c(Cc3ccc(NC(C)=O)cc3)nc21 | inactive
